Assay results from PubChem BioAssay.

Assay: S6 kinase pathway phospho-S6 level changes – cell-based, A549, cytoblot, luminescence, serum-stimulated, primary screen (AID 1158);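 note: serum-stimulated A549 lung adenocarcinoma cells; signal is phosphorylated S6 detected by cytoblot immunostaining with HRP secondary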
Conditions: 5 h, higher = more signal

SMILES	z-score
O=C1OCCC/C=C\[C@H]2OC34C=CCN(CCN5CCOCC5)C(=O)[C@H]3N(CCCO)C(=O)[C@@H]4C12 (stereo partly specified)	-0.181
COc1cc2c(cc1O)C=[N+](Cc1cccc(OC(F)(F)F)c1)CC2	0.818
COc1ccc(C(=O)Nc2cccc(CN3C(=O)[C@]4(O[C@H](CCO)[C@@H]([Si](C)(C)c5ccc(OC)cc5)[C@@H]4C)c4ccccc43)c2)cc1	-0.59
CCCCCN1CC=CC23O[C@@H]4/C=C\CCCOC(=O)C4[C@H]2C(=O)N(C(CO)C(C)C)[C@@H]3C1=O (stereo partly specified)	0.0595
O=C1O[C@H](c2ccccc2)[C@H](c2ccccc2)N2[C@H]1[C@@H](C(=O)NC[C@H](O)c1ccccc1)[C@]1(C(=O)Nc3ccccc31)[C@H]2c1ccc(OCCO)cc1	0.0578
CCOC(=O)[C@H]1CC=C2CC1C(=O)N1CCC[C@@H]1[C@@H]2O[Si](C)(C)C(C)(C)C (stereo partly specified)	-0.409
CCN(CC)c1ccc(N2CC=CC34O[C@@H]5/C=C\CCCOC(=O)C5[C@H]3C(=O)N(CCO)[C@@H]4C2=O)cc1 (stereo partly specified)	-0.155
COCCOC(=O)N1C(=O)[C@@]2(c3cc(C#CC4=CCCCC4)ccc31)[C@H](C(=O)Nc1nc3ccccc3s1)[C@H]1C(=O)O[C@H](c3ccccc3)[C@H](c3ccccc3)N1[C@@H]2c1ccc(OCCO)cc1	-0.145
CN1C(=O)C2C=CC(C(O)c3ccc(I)cc3)N(N3CCCCC3)C2C1=O (stereo unspecified)	-1.04
CC1CC/C=C\[C@H]2OC34C=CCN(c5ccc(Cl)cc5)C(=O)[C@H]3N(CCO)C(=O)[C@]4(C)C2C(=O)O1 (stereo partly specified)	1.13
COCCOC(=O)N1C(=O)[C@@]2(c3cc(C#Cc4ccc(OC)cc4)ccc31)[C@H](c1ccc(O)cc1)N1[C@H](c3ccccc3)[C@H](c3ccccc3)OC(=O)[C@H]1[C@@H]2C(=O)NC[C@H](O)c1ccccc1	0.264
